This is a sample that favours compounds with a hit; in the whole collection about 27% have one here.
Cav3 T inh – inhibitors of human Cav3.2 T-type calcium channel. O95180. Cav3.2-expressing cells, Fluo-4 calcium fluorescence FDSS; stronger effect = lower value. B-score at 10 µM. 4% of 100,000 active. AID 449739;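 active means single-dose well whose peak fluorescence ratio is a statistical outlier from its plate by either plate-standardised score or position-corrected B-score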
CYP2C9 act – increases human cytochrome P450 2C9 activity. activation factor at 5 µM. recombinant CYP2C9, luciferin-H conversion, luminescence; stronger effect = higher value; factor 1 = untreated enzyme, 0 = blocked. AID 1024. 1.4% of 96,000 active. P11712;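 active means activation factor of 2 or more for CYP2C9 at a 5 µM dose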;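 further: 0 = sulfaphenazole-blocked wells and 1 = vehicle-only wells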
CYP2C19 act – cytochrome P450 2C19 (human) activation | 96,000 tested, under 10 active | P33261 | AID 1025 | activation factor at 5 µM | recombinant CYP2C19, luciferin-H EGE luminescence; stronger effect = higher value; 0 = fully inhibited enzyme, 1 = untreated enzyme;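 active means activation factor of at least 2 at 5 µM in the primary screen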;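 further: 0 = wells with 2.5 mM tranylcypromine and 1 = vehicle-only wells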
CYP2C19 inh – inhibitors of human CYP2C19 | P33261 | CYP2C19 Supersomes, luciferin-H EGE luminescence, 30 min | inhibition, % at 5 µM | 21% of 96,000 active;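 active means CYP2C19 inhibition above a set limit at 5 µM in the primary screen, cut at about 50% in these data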;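 further: plate controls were negative control wells for no effect and 2.5 mM tranylcypromine positive control for full effect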
CYP2C9 inh – blocks human cytochrome P450 2C9; P11712; CYP2C9 Supersomes, luciferin-H conversion, luminescence; inhibition, % at 5 µM; 20% of 96,000 active; AID 777;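 active means blocking of liver enzyme CYP2C9 beyond about 50% at 5 µM, limit read from the data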
* marks the source's active call; other numbers are inactive results; / = no result shown.

SMILES | Cav3 T inh | CYP2C9 act | CYP2C19 act | CYP2C19 inh | CYP2C9 inh
CC(=O)NCCOc1cccc2ccccc12 | 0.99 | 1.8 | 0.4 | 56* | -84
O=C(CSc1nc2ccccc2[nH]1)N1CCN(c2ccccc2)CC1 | 0.23 | 0.6 | 0.5 | 50 | 44
C=CCn1c(SCC(=O)c2[nH]c(C)c(C(C)=O)c2C)nnc1-c1ccncc1 | -1.1 | 0.8 | 0.1 | 86* | 24
Cc1cc(Oc2cnn(C(C)(C)C)c(=O)c2Cl)cc(C(C)C)c1 | -1.1 | / | / | / | /
COc1cccc(Cn2nnc(C(=O)Nc3cc(C)ccc3OC)c2N)c1 | 0.88 | 1.3 | 0.9 | 14 | -26
COCCCNC(=O)CSC1=Nc2ccccc2C2=NC(Cc3c[nH]c4ccccc34)C(=O)N12 (stereo not drawn) | / | 0.8 | 0.9 | 11 | 20
O=C(NCC1CC1)c1cc(-c2ccccc2)nn1CC1CC(c2cccnc2)=NO1 (stereo not drawn) | 0.82 | / | / | / | /
Cn1c(=O)c2c(nc(N3CCCCCC3)n2CC(=O)c2ccccc2)n(C)c1=O | -1.8 | 0.8 | 0.8 | 20 | 20
NC(=O)C1CCN(c2nc(-c3ccccc3)nc3ccccc23)CC1 | / | 0.5 | 0.8 | 21 | 54*
COc1ccc(NC(=O)C2CCC(C)(C(=O)O)C2(C)C)cc1 (stereo not drawn) | -0.028 | 1 | 1.1 | -9 | 2
Cc1ccccc1NC(=O)c1cc(S(=O)(=O)c2ccccc2)ccc1Cl | -1.8 | 1 | 0.9 | 6 | 1
Cc1cc(C(c2ccc(C)o2)c2ccc(C)o2)c(O)c([N+](=O)[O-])c1 | -1.5 | 0 | 0.4 | 65* | 95*
CCCN1C(=O)c2ccccc2NC1c1cc(OC)c(OC)c(OC)c1 (stereo not drawn) | 1.1 | / | / | / | /
COc1ccccc1NC(=O)CCn1c(=O)sc2ccccc21 | -0.15 | / | / | / | /
COCCn1c(COC)nc2ccccc21 | 0.86 | 0.9 | 0.9 | 5 | 12
Cc1ccc(S(=O)(=O)NCC(=O)OC(C(=O)c2ccccc2)c2ccccc2)cc1 (stereo not drawn) | -3.5* | 0.4 | 0.5 | 47 | 57*
Cc1cc(NC(=O)CSc2nnc(-c3ccccc3)n2Cc2ccco2)no1 | 1.8 | 1.2 | 0.8 | 20 | -15
O=C(NCCc1ccccc1)[C@@H]1CC=C[C@@H]2CCN(Cc3ccccc3)C(=O)[C@@H]21 | -0.84 | / | / | / | /
COc1cc(C(=O)NCCOc2cccc(C)c2)c(Br)c(OC)c1OC | -0.0078 | 1.2 | 0.5 | 52* | -19
CC1(c2ccc3noc(-c4ccccc4)c3c2)OCCO1 | -0.42 | 0.6 | 0.5 | 50* | 45
CNc1nc(-c2ccc(Cl)cc2)cs1 | 0.042 | 0.8 | 0.4 | 60* | 25
O=C(NCCO)C1(c2ccc(Cl)cc2)CCCC1 | 0.5 | 0.8 | 0.5 | 47 | 18
CC(=O)Nc1ccc(C2NC(=O)c3ccccc3O2)cc1 (stereo not drawn) | -0.065 | 0.6 | 0.8 | 16 | 45
CCN(CC)S(=O)(=O)c1ccc(NS(=O)(=O)c2ccc(C)c(C)c2)cc1 | -4.3* | 0 | 0 | 98* | 99*
O=C(Nc1cccc(Cl)c1)Nc1ccc(Cl)cn1 | 1.5 | 1 | 1 | -1 | 4
SMILES | Cav3 T inh | CYP2C9 act | CYP2C19 act | CYP2C19 inh | CYP2C9 inh
Cc1ccccc1C(=O)c1cccn1CC(=O)NCc1ccco1 | -0.016 | 0.9 | 0.9 | 10 | 5
CCc1cccc(Oc2nn[nH]n2)c1 | 0.003 | 1 | 1 | 0 | -5
O=C(c1ccc(Br)o1)N(Cc1ccccc1)c1ccccn1 | -0.55 | 0.8 | 0.3 | 72* | 22
O=C(NCC(=O)N(Cc1ccco1)C(C(=O)NC1CCCCC1)c1cccnc1)c1cccs1 (stereo not drawn) | 0.28 | 0.7 | 0.4 | 57* | 29
CC(=O)OCCn1c(=O)c2cc3c(=O)n(CCOC(C)=O)c(=O)c3cc2c1=O | 0.037 | 1 | 1.1 | -7 | 0
Cn1c(Cn2nnc3ccccc32)nnc1SCC(=O)N1c2ccccc2CCc2ccccc21 | -0.78 | 0.4 | 0.6 | 40 | 64*
CCSc1nc(-c2ccc(OC)cc2)ccc1C#N | -0.9 | 0.1 | 0.4 | 63* | 90*
OCC[C@@H]1C[C@H](O)[C@@H](O)[C@@]2(CCCO2)O1 | 0.035 | / | / | / | /
CCN(c1ccccc1)S(=O)(=O)c1ccc(NC(=S)NC(=O)c2ccc(Br)o2)cc1 | -2.8 | 0.3 | 0.8 | 23 | 67*
CCOC(=O)C1CCN(C(=O)c2ccccc2Oc2ccccc2)CC1 | -0.2 | 0.1 | 0.2 | 85* | 92*
Cc1nnc(SCC(=O)Nc2ccc(Br)cn2)[nH]c1=O | 0.036 | 1 | 1.2 | -20 | 4
O=C(c1ccc(-c2ccccc2)cc1)N1CCCC1 | -0.7 | 0.9 | 0.9 | 7 | 8
O=C(C1CCC1)N1CCc2cc(S(=O)(=O)NC3CCCC3)ccc21 | 0.0042 | 0.2 | 0.3 | 72* | 83*
Fc1ccccc1OCCCCCCN1CCCC1 | 0.62 | 0.9 | 0.9 | 14 | 12
CCC(NS(=O)(=O)c1ccc(C)cc1)C(=O)O (stereo not drawn) | 0.36 | 1.1 | 1.2 | -17 | -12
Cc1occc1C(=O)N/N=C/c1cnn(C)c1C | 0.46 | / | / | / | /
O=C(C1COc2ccccc2O1)N1CCc2ccccc21 (stereo not drawn) | 0.21 | 0.7 | 0.1 | 92* | 34
O=C(c1ccc(NS(=O)(=O)c2ccccc2)cc1)N1CCN(Cc2ccc3c(c2)OCO3)CC1 | -2.4 | 0.1 | 0.6 | 41 | 94*
CC(C)Nc1nc(SCC(=O)Nc2ccccc2)nc(N2CCOCC2)n1 | / | 0.2 | 0.2 | 82* | 84*
O=[N+]([O-])c1ccccc1/C=C/CN1CCCCC1 | 0.6 | 0.9 | 1 | 5 | 7
Cc1csc(NC(=O)CSc2nnc(-c3cccs3)n2C)n1 | 0.62 | 0.6 | 0.5 | 52* | 41
CC(=O)c1cccc(NC=C2C(=O)OC3(CCCCC3)OC2=O)c1 | 0.38 | 1 | 0.9 | 9 | 5
COc1ccccc1-c1nnc(SCC(=O)NCc2c(C)c(Cl)cc(C(C)C)c2O)o1 | / | 3* | 0.6 | 36 | -201
CCn1cc(C(=O)NCCN(C)CCc2ccccc2)c(=O)c2cc(S(=O)(=O)N(C)C)ccc21 | 1.7 | 0.3 | 0.6 | 37 | 75*
CC1CN=C(N(Cc2ccccc2)C(=O)Nc2ccccc2)S1 (stereo not drawn) | -8.4* | 0.5 | 0.8 | 18 | 47
SMILES | Cav3 T inh | CYP2C9 act | CYP2C19 act | CYP2C19 inh | CYP2C9 inh
COc1ccc(Nc2nnc(-c3ccc(N4CCOCC4)c([N+](=O)[O-])c3)c3ccccc23)cc1 | -0.024 | 0.5 | 0.8 | 17 | 53*
O=C(OCc1ccccc1Cl)c1ccc(-n2cnnc2)cc1 | 0.56 | 0.1 | 0 | 98* | 90*
Cc1cc(C)nc(SCC(=O)Nc2cc(C)on2)n1 | -0.26 | 1.1 | 0.6 | 35 | -10
CCOC(=O)CSc1nnc(CSc2nc3ccccc3s2)n1C | 0.54 | 1 | 0.6 | 44 | 2
CC1CCCC(NC(=O)COC(=O)COc2ccc(Cl)cc2)C1C (stereo not drawn) | 0.92 | 0.8 | 0.8 | 20 | 15
N=c1c2c(-c3ccccc3)c(-c3ccccc3)n(Cc3ccccc3)c2ncn1CCO | -5.2* | 1 | 0.9 | 8 | -4
